HT1080-NT tox – qHTS for induction of synthetic lethality in tumor cells producing 2HG: qHTS for the HT-1080-NT fibrosarcoma cell line. AID 686970, 2013. Potency, µM (highest dose often 46.1 µM), without a hit: top-dose activity, negative = less viability, most hits filed as cytotoxic. HT-1080-NT fibrosarcoma viability, CellTiter-Glo ATP luminescence, 48 h. hit rate 1.6% among 360,000;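 further: NT is the 2HG producing partner of a matched IDH1 knockdown line; 0% = DMSO-treated cells and -100% = media-only wells without cells; nearly all actives have a fitted effect of over 55% in size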
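Viability by CellTiter-Glo luminescence after 48 h compound exposure at 37C of HT-1080-NT cells (750/well, RPMI, 5% FBS). % activity scaled between DMSO wells and medium-only wells, then curve-fitted and categorized by curve class.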
HT1080 IDH1KD tx – qHTS for induction of synthetic lethality in tumor cells producing 2HG: qHTS for the HT-1080-IDH1KD cell line. hit rate 2% among 360,000. HT-1080 IDH1 knockdown viability, ATP luminescence, 48 h. Potency, µM (titrated, usually from 46.1 µM), inactives show top-dose activity, negative = toxicity, most hits filed as cytotoxic;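 further: 0% = DMSO wells and -100% = cell-free medium wells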
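Viability of IDH1-knockdown HT-1080 fibrosarcoma cells was assessed by CellTiter-Glo after 48 h at 37 °C with titrated compound; concentration-effect curves were classified by fit quality and response size.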
KB-V1 cytotox – qHTS assay for MDR1-selective chemotherapeutics: Primary screen using the drug-selected MDR subline cells KB-V1. KB-V1 MDR cells viability, CellTiter-Glo, 72 h. Potency, µM (top dose mostly 46.1 µM), hits mostly cytotoxic. hit rate 3.4% among 400,000; further: on the % scale 0 is the no-effect control and ±100 the full control effect; nearly all actives have a fitted effect of over 60% in size
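Following 72 h at 37 degrees C with compound, KB-V1 cell viability was read by CellTiter-Glo luminescence, medium being phenol-red-free DMEM plus 10% FBS; concentration-response parameters came from normalized, curve-fitted qHTS data.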
KB-3-1 tox – qHTS assay for MDR1-selective chemotherapeutics: Primary screen using the parental adenocarcinoma cell KB-3-1 | Potency, µM (titrated, usually from 46.1 µM), actives largely listed as cytotoxic | KB-3-1 viability, CellTiter-Glo ATP luminescence, 72 h | hit rate 1.4% among 400,000; further: on the % scale 0 is the no-effect control and ±100 the full control effect; nearly all actives have a fitted effect of over 60% in size
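KB-3-1 parental drug-naive adenocarcinoma cells in DMEM/10% FBS, incubated 72 h at 37 C with pin-transferred compounds across a concentration series. Viability by CellTiter-Glo luminescence; concentration-response curves fitted after normalization.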
ATXN2 expr inh – Primary qHTS for Inhibitors of ATXN expression; Potency, µM (doses to about 57 µM), without a hit: top-dose activity change, negative = inhibition, usual class: inhibitors; AID 1745845, 2022; hit rate 0.72% among 360,000; HEK-293 ATXN2-luciferase reporter, luminescence, 24 h; further: on the % scale 0 is the no-effect control and ±100 the full control effect; nearly all actives have a fitted effect of over 55% in size
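ATXN2-luciferase reporter cells (luciferase flanked by upstream and downstream ATXN2 gene portions) were treated 24 h at 37 °C with compounds at up to 57 uM. SteadyGlo luminescence gave expression; GF-AFC fluorescence gave viability.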
S2 tox – Viability Counterscreen for Primary qHTS for Inhibitors of ATXN expression. S2 cells (HEK-293 line with an ATXN2-luciferase reporter) viability, CellTiter-Fluor protease fluorescence, 24 h. Potency, µM (highest dose often 56.7 µM), actives largely listed as cytotoxic. hit rate 0.49% among 400,000. AID 651635, 2014; further: nearly all actives have a fitted effect of over 40% in size
* = called active by the depositor; i = inactive; ? = inconclusive; / = no result given; ! = a repeat was not active; [ ] = remark or other dose. Only some compounds are listed: those with a hit (about 6.2% of all), similar ones and a draw of the others. The call rests on the fitted dose curve; in most records, active means well fitted curve in the direction sought with a large enough effect; inconclusive means small, poorly fitted or top-dose-only effect, or another doubt; inactive means no such curve, though single readings can be large; an effect the other way counts as inactive or inconclusive. Potency means the concentration at half of the fitted maximal effect.

SMILES	HT1080-NT tox	HT1080 IDH1KD tx	KB-V1 cytotox	KB-3-1 tox	ATXN2 expr inh	S2 tox
O=C(/C=C/c1cccc(Cl)c1)c1nc2ccccc2[nH]1	?	?	i	?	?	?
CCOC(=O)c1[nH]cnc1N=Nc1c(O)ccc2ccccc12	5.8µM*	6.5µM*	?	i	11µM*	10µM*
Cc1ccc(NC(=O)C(OC(=O)c2ccc(C=O)cc2)c2ccccc2)cc1Cl (stereo unspecified)	?	23µM*	i	i	-1%	i
N#Cc1cnn2c(N)c(-c3ccc(Cl)cc3)cnc12	?	-10%	4.1µM*	?	0%	i
CCCCNC(=O)c1c(N)[nH]c(C(=O)c2ccccc2)c1-c1ccccn1	-3%	-2%	21µM*	?	18%	?
C/C(=N/NC(=O)c1ccc(C)nc1)c1ccc2c(c1)CCCC2	16µM*	23µM*	10µM*	?	-8%[11.3 µM]	i
CC(C)N=C(NS(=O)(=O)c1cccs1)c1ccccc1	-7%	16%	i	i	2%	i
CCOc1c(C)cc(-c2ncccc2O)cc1C	-1%	-20%	13µM*!	?	10%	i
O=C(CC1SC(=Nc2cccc3ccccc23)N(Cc2ccccn2)C1=O)Nc1ccccc1Br (stereo unspecified)	-14%	-24%	16µM*	?	-20%	i
CCC1CN(CCNC(=O)c2ccnc(Cl)c2)Cc2cc(OC)ccc2O1 (stereo unspecified)	/	/	/	/	/	i
O=C(NCC1Cc2cccc(-c3cncnc3)c2O1)C1CC1 (stereo unspecified)	/	/	/	/	/	i
CCCC(NC(=O)CCl)c1ccccc1 (stereo unspecified)	?	?	i	i	0%	?
COc1ccc(C[C@H](N)C(=O)N[C@H]2[C@@H](O)[C@H](n3cnc4c(N(C)C)ncnc43)O[C@@H]2CO)cc1	4%	11%	i	0.41µM*	0.4µM*	0.71µM*
Cn1cc(CN2CCC(C(=O)Nc3cccc(-c4cccc(F)c4)c3)CC2)cn1	21µM*	23µM*	i	i	-23%	i
CCOC(=O)/C=C/C(=O)Nc1ccc(Oc2ccccc2)cc1	7.3µM*	16µM*	i	i	?	?
CC(C)(C)NCC(=Cc1ccccc1)C(=O)c1ccccc1	6.5µM*	5.8µM*	?	5.2µM*	8.4µM*	11µM*
O=c1[nH]n(-c2ccccc2)c(=O)cc1Cl	3%	18%	i	i	2%	i
CC1=CC(=O)N(c2cccc(C(F)(F)F)c2)C1c1ccc(Cl)cc1 (stereo unspecified)	-17%	-28%	15µM*	i	-8%	i
CCn1cc(C(=O)N2CCN(c3cc(Cl)ccc3C)CC2)c(=O)c2cc(S(=O)(=O)N3CCCCC3)ccc21	/	/	i	i	-12%	i
COc1ccc(-c2sc3cc(OC)c(OC)cc3c2C#CCCO)cc1	?	?	i	i	-6%	?
CCN(CC)CCNc1ccc(CO)c2sc3ccccc3c(=O)c12	12µM*	21µM*	?	16µM*	28µM*	32µM*
CCCCOc1ccc(CONS(=O)(=O)c2ccc(NC(C)=O)cc2)cc1Cl	-6%	-6%	15µM*	i	-11%	i
CCCCNS(=O)(=O)c1cccc(NC(=O)[C@@H]2O[C@H](CO)[C@@H](O)[C@H]2O)c1	29%	7%	i	i	18%	i
CCc1nc2ccc(C(=O)Nc3cccc(OCC(=O)N(C)C)c3)cn2c1N(C)Cc1ccc(N(C)C)cc1	9%	7%	i	i	-5%	i
COc1cccc(NC(=O)CSC2=C(C#N)C(c3ccco3)C3=C(CCCC3=O)N2)c1 (stereo unspecified)	9.2µM*	7.3µM*	?	?	2%	i
SMILES	HT1080-NT tox	HT1080 IDH1KD tx	KB-V1 cytotox	KB-3-1 tox	ATXN2 expr inh	S2 tox
COC(=O)c1cc(OC)c(OC)cc1NCC(=O)Nc1ccc(OC)c(OC)c1	1%	0%	?	i	-7%	i
COc1ccc(Cl)cc1NC(=O)CN(C)C(=O)C1COc2ccccc2O1 (stereo unspecified)	-9%	-4%	16µM*	i	-15%	?
Cc1ccc(C(=O)Nc2ccccc2C(=O)NCc2cccnc2)cc1	0%	-14%	i	i	4%	i
Cc1ccc(NC(=O)COc2ccc(/C=C3/SC(=Nc4ccccc4)N(Cc4cccnc4)C3=O)cc2)cc1	7%	7%	16µM*	?	14µM*	?
COC(=O)N/N=C/c1cc(C)n(-c2cccc3ccccc23)c1C	-4%	1%	21µM*	?	5%	i
CN(CC(=O)Nc1cccc(F)c1)C(=O)c1ccc(C2SCCS2)cc1	-5%	-18%	18µM*	?	-37%	i
COc1cc(SC)ccc1C(=O)Nc1ccccc1	-10%	?	?	i	58%	i
Cc1ccc(CN2CCCN(CC(=O)Nc3ccc(C)cc3C)S2(=O)=O)cc1	/	/	i	i	/	/
O=C(NCC1CCCO1)c1ccc(CS(=O)(=O)c2ccc(Cl)cc2)o1 (stereo unspecified)	16%	5%	23µM*	i	-4%	i
CC(=O)c1ccc2c(c1)N(C)c1ccccc1S2	0%	-10%	23µM*	?	4%	i
CC1=C(C(=O)Nc2ccc(F)cc2)C(c2ccc(N(C)C)cc2)NC(=O)N1 (stereo unspecified)	/	/	i	i	7%	i
CC(NC(=O)c1ccco1)c1nnc2n1CCN(Cc1ccc(Cl)cc1)CC2 (stereo unspecified)	/	/	/	/	/	i
COc1ccc(CNCCCSc2nnnn2-c2ccccc2)cc1	/	/	i	i	-21%	i
Cc1ccc2nc(Cl)c(/C=C/C(=O)c3ccco3)cc2c1	?	-20%	i	?	15%	i
CCCc1nc2c3ccccc3ccn2c1Cc1cccc(Cl)c1	26µM*	?	i	i	2%	35µM*
Cc1nn(-c2ccccc2)c(C)c1C(=O)OCc1ccc(C#N)cc1	0%	-2%	i	i	/	i
CCC(=O)NC(NC(=S)Nc1cccc2cccnc12)C(Cl)(Cl)Cl (stereo unspecified)	-1%	-1%	i	i	-4%	i

High-throughput results: PubChem, National Center for Advancing Translational Sciences (NCATS)
